Assay results from PubChem BioAssay AID463173 (ICCB-Longwood Screening Facility, Harvard Medical School, 2010).
About 4,300 (8.3%) of roughly 52,000 compounds were called active. This is one part of a sample in which actives are shown more often than they occur. Cut-off read from the data, not from the text of the source: active = survival mostly below about 52% (no sharp cut-off); inactive = mostly above about 56%.

Test system: DeltatarO mutant
Assay: S. aureus survival, RN4220 and DeltatarO strains – OD600, teichoic acid synthesis inhibitors, primary screen (AID 463173)
Details: S. aureus RN4220 wild type/DeltatarO growth, OD600, 18 h, stronger effect = lower value, screened at 18.75 µg/mL (by protocol)

| Structure (SMILES) | survival |
| --- | --- |
| COc1cc(Nc2nc3ccccc3c3nnc(C)n23)cc(OC)c1 | 37% (active) |
| Nc1c(C(=O)Nc2ccc(Cl)cc2F)sc2nc(-c3cccs3)ccc12 | 58% (inactive) |
| Cc1ccccc1NC(=O)CSc1nnc(-c2cccs2)o1 | 71% (inactive) |
| CN(C)c1ccc(C(CNS(=O)(=O)c2ccc(Br)cc2)N2CCOCC2)cc1 (stereo not given) | 74% (inactive) |
| C/C=N/NC(=O)c1ccccc1 | 93% (inactive) |
| Cc1cc(C)cc(C(=O)Nc2c(C(=O)Nc3ccccc3F)oc3ccccc23)c1 | 80% (inactive) |
| COc1ccc2c(Sc3ccc(Cl)cc3)c(C(=O)NCCCN3CCCCC3)[nH]c2c1 | -1% (active) |
| CCOc1ccccc1N1CC(c2nc3ccccc3n2CCOc2ccc(C(C)(C)C)cc2)CC1=O (stereo not given) | 62% (inactive) |
| CCOc1ccc(Nc2sc(C(=O)c3ccc(F)cc3)c(N)c2S(=O)(=O)c2ccc(C)cc2)cc1 | 52% (active) |
| Cc1ccc(OCC(=O)Nc2ccc(S(=O)(=O)Nc3cc(C)on3)cc2)c(Br)c1 | 56% (inactive) |
| COc1ccc(CNC(=O)CCc2c(C)nn(-c3ccc(N4CCCCC4)nn3)c2C)cc1 | 75% (inactive) |
| Cc1ccc(NC(=O)Cn2ncn3c(cc4ccccc43)c2=O)cc1F | 84% (inactive) |
| Cc1ccc(-n2nc(C)c3c(C(=O)Nc4ccc(Br)c(C)c4)cc(C)nc32)cc1 | 101% (inactive) |
| O=C(CN1c2ccccc2S(=O)(=O)c2ccccc21)Nc1ccccc1Cl | 57% (inactive) |
| COc1ccc(NC(=O)Cn2c(=O)n(C(C)C)c(=O)c3oc4ccccc4c32)cc1Cl | 42% (active) |
| CCc1cc(C(=O)NCc2ccc(F)cc2)no1 | 53% (inactive) |
| COC(=O)C(C)Sc1nc2c([nH]c3ccccc32)c(=O)n1-c1ccc(OC)cc1 (stereo not given) | 64% (inactive) |
| COc1ccccc1NC(=O)c1sc2cccc(Cl)c2c1Cl | 64% (inactive) |
| CCc1ccc(CNC(=O)CCSCc2ccccc2F)cc1 | 96% (inactive) |
| O=C(/C=C/c1ccco1)Nc1ccc(Cl)c(-c2nc3cc(Cl)ccc3o2)c1 | 65% (inactive) |
| CCCCNC(=O)c1cnn2c(C)c(Cc3c(F)cccc3Cl)c(C)nc12 | 135% (inactive) |
| CCOc1ccc(NC(=O)Cn2ncc3c2-c2cc(C)ccc2OC3)cc1 | 73% (inactive) |
| COC(=O)c1ccccc1NC(=O)Cn1c(=O)n(CCCCC(=O)NCc2ccc3c(c2)OCO3)c(=O)c2ccccc21 | 67% (inactive) |
| Cc1scc(CN2CCN(c3ccccc3F)CC2)c1C | 64% (inactive) |
| COc1ccc(N2CCN(c3nc4ccc(C)cc4n4nnnc34)CC2)cc1 | -5% (active) |
| CCCCC(=O)OC1=C(C(=O)c2ccccc2)N(CC)S(=O)(=O)c2ccccc21 | 52% (inactive) |
| Cc1nn(CC(=O)Nc2cccc(C(F)(F)F)c2)c(=O)c2nn(-c3ccccc3)c(C)c12 | 75% (inactive) |
| COCCCNC(=O)CSc1nc2cc3c(cc2c(=O)n1CCCC(=O)NCc1ccc2c(c1)OCO2)OCO3 | 84% (inactive) |

| Structure (SMILES) | survival |
| --- | --- |
| Cc1nn2cc(-c3ccc(OC(C)C)cc3)nc2s1 | 84% (inactive) |
| O=C(NCc1cccs1)c1ccc(Cn2c(SCc3ccccc3)nc3cccnc32)cc1 | 71% (inactive) |
| Cc1c(C(=O)OCCOc2ccccc2)[nH]c2c1C(=O)CC(c1ccc(C(C)(C)C)cc1)C2 (stereo not given) | 70% (inactive) |
| CCCc1cc(=O)[nH]c(SCc2nc(-c3ccccc3)no2)n1 | 0% (active) |
| Cc1cccc(NC(=O)CC2Nc3cccc4cccc(c34)NC2=O)c1 (stereo not given) | 64% (inactive) |
| CCc1ccc(CNC(=O)c2cc3cc(S(=O)(=O)N4CCCCC4)ccc3n2C)cc1 | 60% (inactive) |
| COc1ccc(-c2cc(C(=O)Oc3ccc(C)c(C)c3)c3ccccc3n2)cc1 | 40% (active) |
| COc1cc(NC(=O)c2oc3c(c2C)-c2nn(Cc4cccc(Cl)c4)cc2CC3)cc(OC)c1 | 78% (inactive) |
| Cc1nn(-c2cccc(Cl)c2)c2nc(-c3cccnc3)cc(C(F)(F)F)c12 | 45% (inactive) |
| Cc1ccccc1C(=O)Nc1cccc(C(=O)OCc2cc(=O)n3c4c(sc3n2)CCCC4)c1 | 46% (active) |
| COc1cccc(CC(=O)Nc2ccc(-c3nc4ccccc4s3)cc2)c1 | 0% (active) |
| COc1cc(OC)c(Nc2nc3ccccc3nc2-n2nc(C)cc2C)cc1Cl | 97% (inactive) |
| O=C(NCc1cccc(Cl)c1)C1CCCN(c2nn3cc(-c4ccc(F)cc4)nc3s2)C1 (stereo not given) | 87% (inactive) |
| COc1ccccc1C(=O)Nc1c(C(=O)c2ccccc2)oc2ccccc12 | -1% (active) |
| Cn1c(=O)oc2cc(S(=O)(=O)CCC(=O)NCCc3ccccc3)ccc21 | 96% (inactive) |
| Cc1nc2ccn(Cc3cccnc3)c(=O)c2cc1C(=O)NCc1ccccc1 | 72% (inactive) |
| CCOc1ccc(/C=C/c2nc(C#N)c(N(C)C)o2)cc1 | 102% (inactive) |
| Cc1ccc(CNC(=O)c2c(-c3ccccc3F)noc2C)o1 | 89% (inactive) |
| CC(=O)c1cccc(NC(=O)c2cc3sc(Cl)cc3n2C)c1 | 122% (inactive) |
| Cc1ccc(CN2CCN(C3CCN(S(=O)(=O)N(C)C)CC3)C(=O)C2=O)cc1 | 82% (inactive) |
| CCC(=O)Nc1ccc(-c2nc3ccc(NC(=O)CC)cc3[nH]2)cc1 | 66% (inactive) |
| CS(=O)(=O)N1CCc2cc(C(=O)Nc3cccc(F)c3)ccc21 | 68% (inactive) |
| Cc1cccc(NC(=O)c2cc3c(C)nn(-c4ccccc4)c3s2)c1 | 6% (active) |
| CCc1ccc(NC(=O)Cn2c(=O)n(Cc3ccco3)c(=O)c3cccnc32)cc1 | 82% (inactive) |
| O=C(CSc1nnc(-c2ccco2)o1)NC(c1ccccc1)c1ccccc1 | 61% (active) |
| CN(C)CCCN(C(=O)c1cccs1)c1nc2ccc(F)cc2s1 | 92% (inactive) |
| COc1ccc2c(C)c(CCC(=O)NCCc3ccccc3OC)c(=O)oc2c1 | 77% (inactive) |
